Screens deposited in PubChem BioAssay by National Center for Advancing Translational Sciences (NCATS).
Only some compounds are listed: those with a hit (about 10% of all), similar ones and a draw of the others.
BAZ2B inh: inhibitors of human BAZ2B bromodomain | Q9UIF8 | AlphaScreen BAZ2B-H3K14Ac peptide displacement | Potency, µM (top dose mostly 114 µM), actives largely listed as inhibitors | 360,000 compounds, 4.4% hits | AID 504333; also: nearly all actives have a fitted effect of over 60% in size
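AlphaScreen luminescence quantifies BAZ2B engagement of H3K14Ac peptide; the protein and biotinylated peptide are both at 50 nM final, buffer PBS pH 7.4 with 0.01% Tween-20, all steps at room temperature.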
JMJD2A Tudor inh: blocks the human JMJD2A Tudor domain. O75164. AlphaScreen JMJD2A-Tudor / H3K4me3 peptide binding. Potency, µM (series often up to 114 µM), actives largely listed as inhibitors. 390,000 compounds, 4.4% hits. AID 504339; also: nearly all actives have a fitted effect of over 50% in size
CtBP-E1A inh: blocks the CtBP interaction with E1A; AlphaScreen GST-E1A/His-CtBP binding, 1536-well; active compounds read low; activity change, % (test concentration not listed); 340,000 compounds, 0.49% hits; AID 651724; in the data active = activity change below about -65%; inconclusive = mostly about -30% to -63%
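AlphaScreen with 125 nM GST-E1A and 125 nM His-CtBP (5X stocks) in Tris pH 8.0, 300 mM NaCl, BSA, Tween 20, TCEP. Compounds preincubated 2 h at 37 deg C, then glutathione donor/nickel acceptor beads added for 1 h at 37 deg C in dark.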
Six1-Eya2 blk: blocks human Six1 binding to Eya2 | AID 651725 | AlphaScreen GST-Six1/His-Eya2 binding, biochemical; active compounds read low | Q15475+O00167 | activity change, % (test concentration not listed) | 360,000 compounds, 0.56% hits; in the data active = activity change below about -65%; inconclusive = mostly about -30% to -63%
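Compounds are tested against tagged Six1 and Eya2 proteins bridged by glutathione donor and nickel acceptor beads; after a one-hour incubation at 37 °C without light, AlphaScreen emission is recorded.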
G9a inh: inhibitors of human histone lysine methyltransferase G9a. Q96KQ7. G9a H3K9 monomethylation, AlphaScreen, 2 h. Potency, µM (titrated, usually from 102 µM), hits mostly inhibitors. 350,000 compounds, 8.8% hits. AID 504332; also: nearly all actives have a fitted effect of over 75% in size
Target sequence (Q96KQ7 913-1193 limits assumed): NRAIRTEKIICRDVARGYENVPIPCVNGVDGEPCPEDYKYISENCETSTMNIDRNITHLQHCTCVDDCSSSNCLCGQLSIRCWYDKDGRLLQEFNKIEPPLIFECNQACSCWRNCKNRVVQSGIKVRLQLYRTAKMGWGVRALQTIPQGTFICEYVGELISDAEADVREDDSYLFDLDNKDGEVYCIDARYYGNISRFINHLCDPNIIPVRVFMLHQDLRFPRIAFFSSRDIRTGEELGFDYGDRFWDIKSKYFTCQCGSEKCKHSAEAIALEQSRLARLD
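Methyltransferase reactions run at room temperature for 2 h (20 nM enzyme, 500 nM biotin-H3K9 peptide, 20 uM SAM) after a 15 min compound preincubation; product detected by AlphaScreen beads and anti-H3K9me1 antibody.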
HP1b binding inh: blocks HP1-beta chromodomain binding to methylated histone tails; 390,000 compounds, 0.56% hits; AlphaScreen HP1-beta / biotin-H3K9me3 peptide binding; P83916; Potency, µM (series often up to 114 µM), usual class: inhibitors; AID 540317; also: nearly all actives have a fitted effect of over 70% in size
Target sequence (P83916 whole entry, looked up): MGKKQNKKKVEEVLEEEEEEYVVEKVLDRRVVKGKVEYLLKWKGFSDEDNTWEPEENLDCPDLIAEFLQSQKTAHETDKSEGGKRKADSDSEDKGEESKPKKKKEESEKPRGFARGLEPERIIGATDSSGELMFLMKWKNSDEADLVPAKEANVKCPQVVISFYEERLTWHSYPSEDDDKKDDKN
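AlphaScreen: HP1-beta (50 nM) preformed 30 min with biotin-H3(1-18)K9me3 peptide (50 nM) in PBS pH 7.4, 0.01% Tween-20. Compound added for 30 min at RT, then streptavidin donor/nickel chelate acceptor beads (10 ug/mL) for 30 min.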
A number is an active result; . = inactive; ? = inconclusive; / = no result shown; ! = not active in a repeat; [ ] = remark or other dose. Unless noted, calls follow the shape of the dose curve; as a rule, active = well fitted inhibition curve with a large enough effect; inconclusive = small, poorly fitted or top-dose-only effect; inactive = no such curve, though single readings can be large or run the other way.

SMILES	BAZ2B inh	JMJD2A Tudor inh	CtBP-E1A inh	Six1-Eya2 blk	G9a inh	HP1b binding inh
COc1cc([C@@H]2Nc3c(F)cccc3[C@@H]3C=CC[C@@H]32)cc(Br)c1OC	.	.	/	/	.	.
COc1ccc(NC(=O)CCC(=O)Nc2cc(OC)c(NC(=O)c3cccs3)cc2OC)cc1	.	.	-79.3	-79.3	.	.
S=C(NCCCc1cnc[nH]1)NCCN(Cc1ccc(Cl)c(Cl)c1)c1ccc(Br)cn1	/	56.2µM	/	/	/	/
COc1ccc(-c2cc3ccc(OCc4nn[nH]n4)cc3oc2=O)cc1OC	.	.	.	.	45µM	.
COC(=O)c1cccc(-n2c(CCC(=O)O)ccc2-c2ccc(OC)cc2)c1	?	.	/	/	17.8µM	.
CCOc1ccccc1NC(=O)CN1C(=O)COc2ccc(S(=O)(=O)Nc3ccccc3)cc21	.	.	/	/	.	.
Cc1onc(-c2ccccc2)c1C(=O)O/N=C(\N)c1ccc([N+](=O)[O-])o1	.	.	/	.	44.7µM	.
CC(=O)Nc1nonc1-c1nnc(SCc2ccc(Cl)cc2)n1C	.	.	/	/	.	.
Cn1c(=O)c(C(=O)CN2CCc3ccccc32)c(N)n(Cc2ccccc2)c1=O	.	50µM	.	.	35µM	.
Cc1cccc(NC(=O)CSc2nc(=O)n(CCN3CCOCC3)c3c2CCC3)c1	.	.	/	/	.	.
c1ccc(C(c2c[nH]c3ccccc23)c2c[nH]c3ccccc23)nc1	44.7µM	79.4µM	.	.	?	.
COc1ccc(CCNC(=O)CSc2cc(=O)n(C)c3ccccc23)cc1OC	/	.	/	/	?	.
Nc1ccccc1Nc1cc(-c2cccc(Cl)c2)nn1-c1ccccc1	22.4µM	22.4µM	.	?	28.2µM	?
CCc1ccc(CNC(=O)c2ccc3c(c2)nc2n3CCOC2)cc1	.	.	/	/	.	.
CCc1ccc(NC(=O)CC2C(=O)N(c3ccc(Cl)cc3)C(=O)N2Cc2cccs2)cc1 (stereo not given)	.	.	/	/	?	.
CN(CC(=O)Nc1ccc(Cl)c(C(F)(F)F)c1)C(=O)c1cn2ccccc2n1	?	.	.	.	35µM	.
c1csc(Cc2nn3c(-c4ccncc4)nnc3s2)c1	?	?	.	.	12.6µM	.
COc1ccc(NS(=O)(=O)c2ccc3oc(=O)ccc3c2)cc1	.	.	.	.	/	.
O=C(NCCc1ccccc1)C1CCN(c2ncnc3c2nc2n3CCCCC2)CC1	.	.	/	/	.	.
Cc1cccc(NC(=O)c2cccc3c2-c2ccccc2C3=O)n1	.	.	.	.	?	.
Cc1ccc(Cn2c(CN3CCC(C(=O)NCc4cccnc4)CC3)cc3ccccc32)cc1	?	?	/	/	.	.
Clc1cccc(N2CCN(c3ncnc4c3nc3n4CCCCC3)CC2)c1	.	?	/	/	?	.
O=C(NCCc1ccc(Cl)cc1)c1ccc(CSCc2ccc(Cl)cc2)o1	.	.	/	/	.	.
O=C(CNCc1ccccn1)Nc1cc(S(=O)(=O)N2CCCCC2)ccc1Cl	/	79µM	-88	-86	.	.
COC(=O)c1cc(NCc2ccccc2F)ccc1N1CCOCC1	.	.	.	.	45µM	.
SMILES	BAZ2B inh	JMJD2A Tudor inh	CtBP-E1A inh	Six1-Eya2 blk	G9a inh	HP1b binding inh
Cc1cc(C)cc(NC(=O)Nc2cc(S(=O)(=O)N(C)C)ccc2C)c1	.	.	.	.	.	.
COc1ccc(C(=O)c2cn(Cc3ccccc3)c3ccccc3c2=O)cc1OC	.	.	/	/	.	.
CCOc1ccc2ncc3c(-c4ccc(C)cc4)nn(-c4cccc(F)c4)c3c2c1	/	.	/	/	.	.
CN(C)c1ccc(CNC(=O)C2CCN(c3nnc(-n4cccc4)s3)CC2)cc1	.	.	/	/	?	.
O=C(NNC(=O)c1ccccc1[N+](=O)[O-])c1ccccc1[N+](=O)[O-]	.	.	.	.	10µM	.
O=C(O)CCN1C(=O)/C(=C2\C(=O)N(Cc3ccc(F)cc3)c3ccccc32)SC1=S	2.5µM	25µM	.	.	16µM	28µM
Cc1cccc(/C=C(\C#N)C(=O)Nc2ccccn2)c1	.	.	.	.	45µM	.
CCc1ccc(NC(=O)c2ccc(Cn3nc(N4CCN(c5ccccc5)CC4)ccc3=O)o2)cc1	50.1µM	?	/	/	?	.
CC(C)CN1C(=O)c2ccc(C(=O)Nc3ccccc3C(=O)O)cc2C1=O	.	22µM	.	.	?	.
Cc1ccc(CNS(=O)(=O)c2ccc(CN3C(=O)c4cccnc4C3=O)cc2)o1	79µM	.	.	.	.[0.0925 µM]	.
CC(Nc1cccc([N+](=O)[O-])c1)C(=O)Nc1ccc(S(=O)(=O)N2CCCC2)cc1 (stereo not given)	.	.	.	.	50µM	.
CCCCC[C@H](O)/C=C/[C@@H]1[C@H](C/C=C\CCCC(=O)O)[C@@H](O)C[C@H]1O	/	/	/	/	.	/
CCCCn1c2ccc(C)cc2c2nnc(SCCN3CCCCC3)nc21	.	.	.	.	?	.
COc1ccc(/C=N/n2cnc3c([nH]c4ccc(C)cc43)c2=O)cc1CN1CCCC1	.	?	/	.	?	.
C=C1C(=O)C=C2CN(C(=O)c3ccccc3)[C@@](Cc3ccc(F)cc3)(C(=O)OC)[C@@H]12	.	.	.	.	8.91µM	.
CCc1n[nH]c(=S)n1/N=C/c1ccccn1	50.1µM	7.94µM	.	.	.[0.501 µM]	?
C/C=C/CSc1nc2c(c(=O)[nH]c(=O)n2C)n1CCC	/	.	.	.	.	.
CCC(C(=O)O)C1OC(C(C)C(O)C(C)C(=O)C(CC)C2OC3(C=CC(O)C4(CCC(C)(C5CCC(O)(CC)C(C)O5)O4)O3)C(C)CC2C)C(C)CC1C (stereo not given)	/	/	/	/	.[12.7 µM]	/
CCOc1ccc2nc(N3CCCC(C(=O)Nc4ccc(OC)cc4)C3)sc2c1 (stereo not given)	.	.	/	/	.	.
Cc1cc(NC(=O)CSc2ccc3nnc(-c4ccc(Cl)cc4)n3n2)no1	.	.	.	.	22µM	.
Cc1ccc(Sc2c(C)nn(-c3ccccc3)c2OC(=O)C(C)(C)C)cc1	.	.	/	/	10µM	.
CCn1cc2nc(SCC(=O)Nc3cccc(Cl)c3C)n(Cc3ccc(Cl)cc3)c(=O)c2n1	.	.	/	/	.	.
Cc1ccc(-n2ncc(C(=O)Nc3cc(Cl)ccc3C)c2C2CCNCC2)cc1C	.	.	.	.	.	.
CCOC(=O)C(C)Sc1nc2c(c(=O)[nH]c(=O)n2C)n1CCc1ccccc1 (stereo not given)	.	.	.	.	?	.
Cc1cccc(C)c1NC(=O)CSc1nc2ncccc2o1	.	.	/	/	.	.
COc1ccc(N(C(=O)c2snc(C(N)=O)c2N)C(C(=O)NCc2ccccc2)c2ccc(O)cc2)cc1 (stereo not given)	.	.	.	.	.	.
NC(=O)c1nn2c(C(F)(F)F)cc(-c3ccc(Br)cc3)nc2c1Cl	.	.	/	/	.	.
Cc1ccc(OCc2ccc(-c3nc(C#N)c(NCc4cccnc4)o3)o2)cc1	18µM	20µM	/	/	11µM	?
